Experimental data reported in paper PMC5540273 (PLoS ONE, 2017).

Tested on: RET
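Also: kd values determined as follow-up on hits from a single-replicate KINOMEscan panel screen.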

Structure (SMILES) | Kd [nM]
Nc1n[nH]c2nnc(-c3ccccc3)cc12 [SB-517389] | > 10000
Cl.O=S(=O)(c1cccc(F)c1)c1ccc(Nc2ncnc3cc(Br)sc23)cc1Cl [GSK306886] | > 10000
COc1cc2c(Nc3cccc(NC(=O)c4ccccc4)c3)ncnc2cc1OCCCN1CCOCC1 [GSK223810] | 110
O=c1cc(N2CCOCC2)nc2n(Cc3cccc(Cl)c3)ccn12 [GSK2296823] | > 10000

Tested on: RIPK2

Structure (SMILES) | Kd [nM]
O=C(Nc1ccccc1)Nc1ccc(Oc2ccc3nccn3n2)cc1 | > 10000
Oc1ccc2ncnc(Nc3ccc(OCc4ccccc4)cc3)c2c1 [GI262866] | 8.1
CCc1nc(-c2cccc(N(C)S(=O)(=O)c3ccccc3)c2)c(-c2ccnc(Nc3ccc(N4CCN(C(C)=O)CC4)nc3)n2)s1 [GSK1645895] | 130
COc1cc2ncnc(Nc3ccc(OCc4ccccc4Br)c(Cl)c3)c2cc1OC.Cl [GI261590] | 410
